Source: PubChem BioAssay (EPA / NIEHS)
Records with an inconclusive call do not appear. Calls of active or inactive are those of the source. The calls were made as follows, unless noted: active = hit-call score of the fitted dose curve at least 0.9, where 1 is the maximum; inactive = score below 0.9.

Assays:
[1] = TOX21_p53_BLA_p2_viability: Viability Assessment in the Tox21 HCT-116 p53 Agonism Beta-lactamase Assay, Phase 2 (AID 2283591; active = hit-call score of the fitted dose curve at least 0.9, where 1 is the maximum;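 also: actives lower the ATP signal meaning cytotoxicity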)
Method in brief: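 HCT116 p53-bla cells, 4000/well, dosed after 5 h plating (217-fold dilution of DMSO stocks) and incubated 16 h at 37C. Viability taken as cellular ATP by CellTiter-Glo luminescence after 30 min RT; signal loss marks cytotoxicity.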

[2] = biological target: Cellular tumor antigen p53 (Homo sapiens) (UniProt P04637); assay: TOX21_p53_BLA_p2_ratio: Tox21 HCT-116 p53 Agonism Beta-lactamase Assay, Ratio, Phase 2 (AID 2283592; active = hit-call score of the fitted dose curve at least 0.9, where 1 is the maximum)
Chain of Cellular tumor antigen p53 (Homo sapiens) (P04637 whole entry, looked up): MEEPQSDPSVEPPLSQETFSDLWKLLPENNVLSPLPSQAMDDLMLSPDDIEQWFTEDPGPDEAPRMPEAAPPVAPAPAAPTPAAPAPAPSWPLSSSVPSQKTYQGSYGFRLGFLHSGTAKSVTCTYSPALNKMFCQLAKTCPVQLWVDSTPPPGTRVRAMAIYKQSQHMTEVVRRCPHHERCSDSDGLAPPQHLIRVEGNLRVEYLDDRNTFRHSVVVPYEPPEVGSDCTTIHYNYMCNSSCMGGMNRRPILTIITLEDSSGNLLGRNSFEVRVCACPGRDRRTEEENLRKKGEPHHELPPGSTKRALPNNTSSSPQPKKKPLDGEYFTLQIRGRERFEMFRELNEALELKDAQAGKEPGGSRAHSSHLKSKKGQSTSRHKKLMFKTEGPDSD
Method in brief: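 Readout: blue/green (460/530 nm) FRET emission ratio after 2 h CCF4-AM loading at room temperature, excitation 405 nm. HCT116 p53 bla cells, 16 h compound exposure at 37C, 5% CO2; agonist direction fitted against DMSO baseline.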

[3] = TOX21_p53_BLA_p3_viability: Viability Assessment in the Tox21 HCT-116 p53 Agonism Beta-lactamase Assay, Phase 3 (AID 2283593; active = hit-call score of the fitted dose curve at least 0.9, where 1 is the maximum;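 also: cells exposed to compound for 16 h before reading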)
Method in brief: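 HCT116 cells, 4000/well, dosed 5 h after plating by pin transfer (217-fold dilution from DMSO stock) and incubated 16 h at 37C, 5% CO2. Viability read as ATP luminescence with CellTiter-Glo after 30 min at room temperature.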

[4] = biological target: Cellular tumor antigen p53 (Homo sapiens) (UniProt P04637); assay: TOX21_p53_BLA_p3_ratio: Tox21 HCT-116 p53 Agonism Beta-lactamase Assay, Ratio, Phase 3 (AID 2283596; active = hit-call score of the fitted dose curve at least 0.9, where 1 is the maximum)
Method in brief: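 Cells were seeded at 4000/well, rested 5 h at 37C, then dosed with DMSO compound solutions (217-fold dilution) for 16 h. CCF4-AM substrate was loaded for 2 h at room temperature, and the 460/530 nm emission ratio was fitted for gain of signal versus DMSO.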

[5] = TOX21_p53_BLA_p4_viability: Viability Assessment in the Tox21 HCT-116 p53 Agonism Beta-lactamase Assay, Phase 4 (AID 2283597; active = hit-call score of the fitted dose curve at least 0.9, where 1 is the maximum;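 also: hits lower the luminescence signal meaning cytotoxicity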)
Method in brief: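 ATP content by CellTiter-Glo luminescence, 30 min RT, read after the beta-lactamase ratio step. Cells: HCT116, 4000/well, compound added after 5 h, exposure 16 h at 37C. Signal loss = reduced viability.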

[6] = biological target: Cellular tumor antigen p53 (Homo sapiens) (UniProt P04637); assay: TOX21_p53_BLA_p5_ratio: Tox21 HCT-116 p53 Agonism Beta-lactamase Assay, Ratio, Phase 5 (AID 2283599; active = hit-call score of the fitted dose curve at least 0.9, where 1 is the maximum)
Method in brief: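 HCT-116 p53-bla cells (4000/well) plated 5 h, dosed with compound (217-fold DMSO dilution) for 16 h at 37 C; CCF4-AM substrate 2 h at room temperature. Activity is the 460/530 nm emission ratio (405 nm excitation), fitted in gain-of-signal direction versus DMSO.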

[7] = TOX21_p53_BLA_p5_viability: Viability Assessment in the Tox21 HCT-116 p53 Agonism Beta-lactamase Assay, Phase 5 (AID 2283600; active = hit-call score of the fitted dose curve at least 0.9, where 1 is the maximum)
Method in brief: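 ATP luminescence (CellTiter-Glo, 30 min, RT) served as the viability read-out, with loss of signal indicating cytotoxicity. Compounds in DMSO were pinned at a 217-fold dilution onto 4000 cells/well and incubated 16 h, 37C.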

[8] = CCTE_Deisenroth_AIME_96WELL_CTox_Active: Cytotoxicity Assessment (CTOX) in CCTE's 96-well Estrogen Receptor Transactivation Assay with AIME metabolic competence (metabolism positive), Deisenroth Lab (AID 2284028; active = hit-call score of the fitted dose curve at least 0.9, where 1 is the maximum)
Method in brief: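 Cytotoxicity in VM7Luc4E2 breast cells after 24 h exposure to medium from a 2 h metabolic pre-incubation with induced rat hepatic S9 in alginate microspheres; fluorescent live-cell protease readout, 10-point series 0.002–200 uM, n=4.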

[9] = CCTE_Shafer_MEA_dev_firing_rate_mean: CCTE's Neural Network Formation Assay for Mean Firing Rate, Shafer Lab (AID 2284031)
Method in brief: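 Read-out: spike count/recording length, averaged over active electrodes, then AUC across days 5, 7, 9, 12. Rat cortical cultures on MEA; continuous 12-day exposure, media and treatment renewed DIV 5, 9; DMSO baseline.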

[10] = CCTE_Shafer_MEA_dev_per_burst_spike_percent: CCTE's Neural Network Formation Assay for Percent of Spikes in a Burst, Shafer Lab (AID 2284032)
Method in brief: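 Value is trapezoidal AUC over recordings on days 5, 7, 9 and 12 of the well-mean fraction of spikes falling in single-electrode bursts; rat cortical cultures exposed continuously from plating, treatment renewed DIV 5 and 9, fitted downward against DMSO.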

[11] = CCTE_Shafer_MEA_dev_active_electrodes_number: CCTE's Neural Network Formation Assay for Number of Active Electrodes, Shafer Lab (AID 2284040; active = hit-call score of the fitted dose curve at least 0.9, where 1 is the maximum)
Method in brief: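 Developing rat cortical networks on MEAs, exposed DIV 0–12. Value is the AUC of active-electrode counts (≥5 spikes/min) from days 5, 7, 9, 12, relative to DMSO.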

[12] = CCTE_Shafer_MEA_dev_burst_rate: CCTE's Neural Network Formation Assay for Burst Rate, Shafer Lab (AID 2284042)
Method in brief: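 Cells plated, treated day 0; recorded DIV 5, 7, 9, 12; fed and re-treated DIV 5, 9. Endpoint: bursts per recording time, active-electrode well mean, trapezoidal AUC, fitted in decreasing direction against DMSO baseline.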

[13] = CCTE_Shafer_MEA_dev_bursting_electrodes_number: CCTE's Neural Network Formation Assay for Number of Bursting Electrodes, Shafer Lab (AID 2284043; active = hit-call score of the fitted dose curve at least 0.9, where 1 is the maximum)
Method in brief: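 Rat cortical primary neurons, 48-well MEA, 16 electrodes/well; dosing DIV 0–12, re-dosed with full media change DIV 5, 9. Recordings DIV 5/7/9/12, AxIS adaptive spike detector; bursting electrode = ≥1 burst/2 min. AUC across days; loss of signal vs DMSO.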

[14] = CCTE_Shafer_MEA_dev_per_burst_interspike_interval: CCTE's Neural Network Formation Assay for Burst Interspike Interval, Shafer Lab (AID 2284044)
Method in brief: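 Readout is the average time between spikes inside single-electrode bursts, taken as a well mean across bursting electrodes. Cortical neurons from rat developed networks on MEA plates under continuous 12-day exposure; recordings on days 5, 7, 9 and 12 were integrated by trapezoidal AUC.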

[15] = CCTE_Shafer_MEA_dev_burst_duration_mean: CCTE's Neural Network Formation Assay for Mean Burst Duration, Shafer Lab (AID 2284045)
Method in brief: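 Rat cortical cultures, 1.5 x 10^5 cells/well with laminin drop; continuous dosing days 0–12, media plus treatment refreshed DIV 5, 9. AxIS adaptive spike detection; mean single-electrode burst duration, AUC over four recordings, negative direction vs DMSO.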

[16] = CCTE_Shafer_MEA_dev_interburst_interval_mean: CCTE's Neural Network Formation Assay for Mean Interburst Interval, Shafer Lab (AID 2284046);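 also: well-mean interburst interval of bursting electrodes as AUC over four recording days; curve fitted for decrease in interburst interval relative to DMSO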
Method in brief: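 Developing rat cortical networks on 48-well MEAs receive compound from the day of plating. Burst intervals from each active electrode are averaged per well, and AUC over the recording days is fitted in the negative direction against DMSO.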

[17] = CCTE_Shafer_MEA_dev_network_spike_number: CCTE's Neural Network Formation Assay for Number of Network Spikes, Shafer Lab (AID 2284048)
Method in brief: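 Rat cortical primary cultures on 48-well MEA (16 electrodes/well); continuous exposure DIV 0–12, full medium and treatment exchange DIV 5, 9. Readout: network spike count, AxIS adaptive detection, recordings DIV 5/7/9/12 collapsed to AUC; loss-of-signal fit, DMSO baseline.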

[18] = CCTE_Shafer_MEA_dev_network_spike_peak: CCTE's Neural Network Formation Assay for Mean Number of Electrodes in Network Spike, Shafer Lab (AID 2284049)
Method in brief: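 Network-spike peak electrode count from recordings on days 5, 7, 9 and 12 was combined as trapezoidal area under the curve. Rat cortical cultures were treated continuously from plating, with compound renewed at each feed (DIV 5, 9); fits versus DMSO.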

[19] = CCTE_Shafer_MEA_dev_spike_duration_mean: CCTE's Neural Network Formation Assay for Mean Spike Duration, Shafer Lab (AID 2284051);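 also: mean network spike duration pooled as area under curve over DIV 5 to 12 recordings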
Method in brief: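 Readout is the average length of network spikes, clustered firing across electrodes, summed over DIV 5, 7, 9 and 12 as area under the curve. Neurons from rat cortex developed networks on MEA plates under continuous 12-day exposure.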

[20] = CCTE_Shafer_MEA_dev_network_spike_duration_std: CCTE's Neural Network Formation Assay for Standard Deviation of Network Spike Duration, Shafer Lab (AID 2284052);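 also: area under curve of spike duration SD across recording days 5 to 12; hits are decreases in network spike duration SD versus DMSO vehicle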
Method in brief: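 Read-out is the trapezoidal area-under-the-curve across recordings made on days 5, 7, 9 and 12, fitted in the negative direction against DMSO baseline. Neurons were primary rat cortical cells treated from day 0, with treatment renewed at each feed.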

[21] = CCTE_Shafer_MEA_dev_per_network_spike_spike_number_mean: CCTE's Neural Network Formation Assay for Mean Number of Spikes in a Network Spike, Shafer Lab (AID 2284053)
Method in brief: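 Continuous twelve-day exposure of developing rat cortical networks grown over 16 microelectrodes per well; spontaneous firing is captured at four time points, and the per-network-spike spike number is integrated over development by trapezoidal AUC.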

[22] = CCTE_Shafer_MEA_dev_per_network_spike_spike_percent: CCTE's Neural Network Formation Assay for Percent of Spikes in a Network Spike, Shafer Lab (AID 2284054)
Method in brief: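 Read-out: percent of spikes falling in a 0.05 s window at network-spike peak, from spontaneous MEA recordings on days 5, 7, 9 and 12; trapezoidal AUC; loss of signal versus DMSO. Rat cortical cultures, compound present throughout.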

[23] = CCTE_Shafer_MEA_dev_LDH: CCTE's Lactate Dehydrogenase Assay for Cytotoxicity in the Neural Network Formation Assay, Shafer Lab (AID 2284068; active = hit-call score of the fitted dose curve at least 0.9, where 1 is the maximum;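 also: exposure for twelve days from plating with re-dosing on DIV 5 and 9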)
Method in brief: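 Cytotoxicity companion to network-formation recordings: rat cortical neurons received compound over 12 days of development, re-dosed at DIV 5 and 9 feeds. Viability was inferred from LDH enzyme activity relative to DMSO.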

[24] = CCTE_Shafer_MEA_dev_mutual_information_norm: CCTE's Neural Network Formation Assay for Mutual Information Normalization, Shafer Lab (AID 2284091)
Method in brief: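 Neurons from rat cortex were seeded at 1.5 x 10^5 cells/well onto PEI-coated MEAs in a laminin drop, then exposed to compound from day 0 for twelve days. Network recordings on four days gave mutual information, summarised by AUC relative to DMSO.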

[25] = CCTE_Shafer_MEA_dev_correlation_coefficient_mean: CCTE's Neural Network Formation Assay for Mean Correlation Coefficient, Shafer Lab (AID 2284093)
Method in brief: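 Read-out: well-mean correlation coefficient of spike trains between electrode pairs, collapsed over four recording days as trapezoidal area-under-the-curve. Developing rat cortical neuron networks grown on MEAs received test chemical continuously from plating.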

[26] = ACEA_ER_AUC_viability: ACEA Biosciences xCELLigence Real-Time Cell Analysis on Estrogen Receptor Agonism for Viability (AID 2283782; active = hit-call score of the fitted dose curve at least 0.9, where 1 is the maximum;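 also: hit means loss of impedance signal meaning reduced cell growth or viability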)
Method in brief: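 Read-out: real-time electrical impedance (RT-CES) area under curve, loss of signal taken as reduced viability, normalized to DMSO baseline. T-47D cells, charcoal-stripped serum medium, compounds up to 100 uM final, continuous exposure, 80 h.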

[27] = CCTE_Harrill_HTTr_Viability_MCF7: CCTE's 6-hour Cell Viability Assessment for the High-Throughput Transcriptomics (HTTr) Platform, in MCF-7 cells cultured in DMEM + 10% fetal bovine serum, Harrill Lab (AID 2284010)
Method in brief: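 PI exclusion, high-content imaging; 8-pt dilution series, 6 h exposure; bidirectional fit vs DMSO (neg. ctrl/baseline); gain of signal = loss of membrane integrity.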

[28] = CCTE_Harrill_HTTr_CellCount_MCF7: CCTE's Cell Proliferation Assessment for the High-Throughput Transcriptomics (HTTr) Platform, Harrill Lab (AID 2284012; active = hit-call score of the fitted dose curve at least 0.9, where 1 is the maximum;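 also: count of Hoechst-stained nuclei per well by high-content imaging in MCF-7 cells; cells exposed to compound for six hours; intended direction is loss of nuclei count meaning fewer cells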)
Method in brief: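 Readout: Hoechst nuclear count by high-content imaging. MCF-7, 8-point dilution series, 6 h exposure. Bidirectional fit vs DMSO baseline.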

Measured: AC50

c1ccc2c(c1)cc1ccc3cccc4ccc2c1c34
active: [2] 2050 nM | [4] 4140 nM | [6] 1560 nM
not listed: [26] | [27] | [28]
inactive: all other assays above

CCOP(=S)(OCC)Oc1cnc2ccccc2n1
inactive: [26] | [27] | [28]
